# Assay results taken from PubChem BioAssay (Tox21).
# “And” between values parts separate entries of the source, which are not always exact repeats. Identical values can stand only once. The source made the active and inactive calls. A call without a number means that no potency is given here. Unless noted, the call rests on the fitted dose curve; in most records, active means well fitted curve in the direction sought with a large enough effect in the repeat runs; inconclusive means weak or mixed curves; inactive means no such curve, though single readings can be large; an effect the other way counts as inactive or inconclusive.
# Key:
# [1] = qHTS assay to identify small molecule antagonists of the thyroid receptor (TR) signaling pathway - cell viability counter screen (AID 743064); further: nearly all actives have a fitted effect of over 50% in size; further: potency means the concentration at half of the fitted maximal effect
# Outline: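 Fluorescence from CellTiter-Fluor, added after 23.5 h exposure at 37 °C, reported viability of GH3.TRE-Luc cells co-treated with compound and 1 nM T3. Measured in the same wells as the luciferase TR readout.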
# [2] = qHTS assay to identify small molecule antagonists of the thyroid receptor (TR) signaling pathway (AID 743065); further: nearly all actives have a fitted effect of over 55% in size; further: potency means the concentration at half of the fitted maximal effect
# Outline: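 GH3.TRE-Luc rat pituitary cells carrying two TR response elements driving luciferase were plated for 4 h, given compound plus 1 nM T3 (final), and incubated 23.5 h at 37 C. ONE-Glo luminescence measured reporter inhibition; CellTiter-Fluor fluorescence tracked cytotoxicity.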
# [3] = biological target: Estrogen receptor (Homo sapiens) (UniProt P03372); test: qHTS assay to identify small molecule antagonists of the estrogen receptor alpha (ER-alpha) signaling pathway (AID 743069; active means well fitted curve in the direction sought with a large enough effect in the signal ratio in the repeat runs, not every such curve was filed as active; inconclusive means weak or mixed curves, or effect the other way; inactive means no such curve, though single readings can be large or run the other way; the % refers to the signal ratio; further: potency means the concentration at half of the fitted maximal effect)
# Outline: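 HEK293 cells stably carrying an ER-alpha-UAS-bla beta-lactamase reporter were pre-cultured overnight in 2% charcoal-stripped FBS medium. Test compounds in DMSO were added together with 17beta-estradiol for 18 hr at 37C. Read-out was fluorescence after 2 hr with LiveBLAzer B/G FRET substrate at room temperature.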
# [4] = qHTS assay to identify small molecule antagonists of the estrogen receptor alpha (ER-alpha) signaling pathway - cell viability counter screen (AID 743074; calls by dose curve; further: nearly all actives have a fitted effect of over 45% in size)
# [5] = biological target: Estrogen receptor (Homo sapiens) (UniProt P03372); test: qHTS assay to identify small molecule agonists of the estrogen receptor alpha (ER-alpha) signaling pathway (AID 743075; calls by dose curve; further: potency means the concentration at half of the fitted maximal effect)
# [6] = biological target: Estrogen receptor (Homo sapiens) (UniProt P03372); test: qHTS assay to identify small molecule agonists of the estrogen receptor alpha (ER-alpha) signaling pathway using the BG1 cell line (AID 743079); settings: BG1Luc4E2 cells, ERE-luciferase agonist, 22 h; activation: at 70.3 µM (top of the series); further: nearly all actives have a fitted effect of over 20% in size; further: potency means the concentration at half of the fitted maximal effect
# [7] = qHTS assay to identify small molecule antagonists of the estrogen receptor alpha (ER-alpha) signaling pathway using the BG1 cell line - cell viability counter screen (AID 743081);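 further: compound given together with 17beta-estradiol as the ER stimulus; nearly all actives have a fitted effect of over 45% in size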; further: potency means the concentration at half of the fitted maximal effect
# Aromatase (Homo sapiens) = Aromatase (Homo sapiens) (UniProt P11511); test: qHTS assay to identify aromatase inhibitors (AID 743083); further: nearly all actives have a fitted effect of over 55% in size; further: potency means the concentration at half of the fitted maximal effect
# [8] = system: thyroid hormone receptor (rat, GH3 cells); test: qHTS assay to identify small molecule agonists of the thyroid receptor (TR) signaling pathway (AID 743066; calls by dose curve)
# [9] = qHTS assay to identify small molecule antagonists of the estrogen receptor alpha (ER-alpha) signaling pathway using the BG1 cell line (AID 743080; calls by dose curve;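 further: BG1 cells stimulated with 17beta-estradiol alongside compound; nearly all actives have a fitted effect of over 25% in size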; further: potency means the concentration at half of the fitted maximal effect)
# Outline: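 BG1-Luc-4E2 cells (endogenous full-length ER-alpha, 4xERE luciferase) hormone-starved 5 days in charcoal-stripped FBS, plated 4,000/well for 24 h, then compound plus 17beta-estradiol for 21.5 h at 37 C; ONE-Glo luminescence read.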
# Sequence of Aromatase (Homo sapiens) (P11511 whole entry, looked up): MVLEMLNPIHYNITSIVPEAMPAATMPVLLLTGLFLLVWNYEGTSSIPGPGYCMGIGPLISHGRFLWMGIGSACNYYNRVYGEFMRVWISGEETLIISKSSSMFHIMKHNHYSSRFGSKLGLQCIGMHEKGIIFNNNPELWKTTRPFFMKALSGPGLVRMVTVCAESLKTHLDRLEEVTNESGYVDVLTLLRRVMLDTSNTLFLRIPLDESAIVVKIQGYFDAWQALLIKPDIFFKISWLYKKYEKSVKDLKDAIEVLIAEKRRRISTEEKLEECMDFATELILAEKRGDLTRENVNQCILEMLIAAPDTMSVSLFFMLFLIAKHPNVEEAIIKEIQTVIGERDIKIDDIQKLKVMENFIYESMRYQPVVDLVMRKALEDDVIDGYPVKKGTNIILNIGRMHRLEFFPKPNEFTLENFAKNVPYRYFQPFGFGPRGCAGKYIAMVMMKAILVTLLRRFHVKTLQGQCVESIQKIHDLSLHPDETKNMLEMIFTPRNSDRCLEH
# Sequence of Estrogen receptor (Homo sapiens) (P03372 whole entry, looked up): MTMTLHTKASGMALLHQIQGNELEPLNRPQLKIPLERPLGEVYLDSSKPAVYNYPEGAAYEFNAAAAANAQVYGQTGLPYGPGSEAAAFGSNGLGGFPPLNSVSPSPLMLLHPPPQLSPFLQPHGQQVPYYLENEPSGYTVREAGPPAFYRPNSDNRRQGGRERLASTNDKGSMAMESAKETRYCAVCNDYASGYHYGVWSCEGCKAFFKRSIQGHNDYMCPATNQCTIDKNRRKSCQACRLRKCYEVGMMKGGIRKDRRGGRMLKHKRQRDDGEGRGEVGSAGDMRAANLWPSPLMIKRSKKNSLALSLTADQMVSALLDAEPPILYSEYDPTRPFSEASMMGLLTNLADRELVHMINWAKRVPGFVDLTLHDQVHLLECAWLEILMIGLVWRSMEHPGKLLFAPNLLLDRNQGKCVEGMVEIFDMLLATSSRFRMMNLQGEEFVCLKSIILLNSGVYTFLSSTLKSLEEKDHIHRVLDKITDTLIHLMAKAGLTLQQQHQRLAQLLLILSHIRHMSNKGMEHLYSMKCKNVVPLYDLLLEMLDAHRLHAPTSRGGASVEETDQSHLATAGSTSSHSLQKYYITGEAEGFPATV
Compound,Potency [1],Potency [2],Potency [3],Potency [4],Potency [5],Potency [6],Potency [7],Potency (Aromatase (Homo sapiens)),Potency [8],Potency [9]
CC(C)N=c1cc2n(-c3ccc(Cl)cc3)c3ccccc3nc-2cc1Nc1ccc(Cl)cc1,7.17 µM (active),6.39 µM (active),inactive,inactive,inactive,inactive,11.4 µM (active),inactive,,
C=C1C(=C/C=C2\CCC[C@]3(C)[C@@H]([C@H](C)/C=C/[C@H](C)C(C)C)CC[C@@H]23)C[C@@H](O)C[C@@H]1O,29.8 µM (active),29.8 µM (active),,,inactive,inactive,,,inactive,
CC(=O)[C@]1(O)Cc2c(O)c3c(c(O)c2[C@@H](O[C@H]2C[C@H](N)[C@H](O)[C@H](C)O2)C1)C(=O)c1c(O)cccc1C3=O,150 nM (active) and 188 nM (active),0.119 µM (active),10.7 µM [inconclusive] (active),inactive,3.38 µM [inconclusive] (active) and 6.01 µM [inconclusive] (active),,18.8 µM (active) and 23.7 µM (active),3.35 µM (active),,
Cc1cc(O)c2c(c1)O[C@@]1(C)CC[C@H]3C(C)(C)CCCC34CO[C@@H]2[C@H]41 (stereo not given in full),18.8 µM (active),13.3 µM (active),inactive,inactive,inactive,,inactive,26.6 µM (active),,26.6 µM (active)
CCCCCCCCCCCCCCCCCCOP(=O)([O-])OC1CC[N+](C)(C)CC1,inactive,inactive,,,inactive,inactive,inactive,inactive,inactive,inactive
COC(=O)[C@H]1[C@H]2C[C@@H]3c4[nH]c5ccccc5c4CCN3C[C@H]2C[C@@H](OC(=O)c2cc(OC)c(OC)c(OC)c2)[C@@H]1OC,26.6 µM (active),2.11 µM (active) and 21.1 µM (active),2.39 µM [inconclusive] (active),inactive,inactive,inactive,inactive,5.96 µM (active) and 29.8 µM (active),,6.68 µM (active)
CCOC(=O)[C@H](CCc1ccccc1)N[C@@H](C)C(=O)N1CC2(C[C@H]1C(=O)O)SCCS2,inactive,inactive,,,,,inactive,inactive,inactive,
CN(C)C(=O)CCSC(SCCC(=O)O)c1cccc(/C=C/c2ccc3ccc(Cl)cc3n2)c1 (stereo not given),29.8 µM (active),26.6 µM (active),7.56 µM [inconclusive] (active),inactive,inactive,2.37 µM (active),inactive,inactive,,
Cc1cccc(C)c1NC(=O)NC1=CCCN1C,inactive,inactive,,,,,inactive,inactive,inactive,
C=C1CC[C@H](O)CC1=C/C=C1\CCC[C@]2(C)[C@@H]([C@H](C)CC[C@@H](O)C(C)(C)O)CC[C@@H]12,26.6 µM (active),16.8 µM (active),21.3 µM [inconclusive] (active),,inactive,,inactive,inactive,,
O=C(NOC[C@H](O)CO)c1ccc(F)c(F)c1Nc1ccc(I)cc1F,inactive,inactive,,,inactive,inactive,inactive,inactive,inactive,inactive
CC1=C(/C=C/C(C)=C/C=C/C(C)=C/C(=O)Oc2c(C)c(C)c3c(c2C)CC[C@@](C)(CCC[C@H](C)CCC[C@H](C)CCCC(C)C)O3)C(C)(C)CCC1,inactive,inactive,inactive,inactive,inactive,inactive,inactive,,,7.5 µM (active)
CN(C)CCCN1c2ccccc2C(C)(C)c2ccccc21,23.7 µM (active),26.6 µM (active),inactive,inactive,inactive,inactive,inactive,inactive,,inactive
CN1CCCC(CN2c3ccccc3Sc3ccccc32)C1 (stereo not given),11.9 µM (active),11.9 µM (active),19 µM [inhibitor] (active),inactive,inactive,inactive,inactive,,,inactive
C[C@@H]1CCC2[C@@H](C)[C@@H](O)O[C@@H]3O[C@@]4(C)CC[C@@H]1[C@@]23OO4 (stereo not given in full),2.11 µM (active),0.75 µM (active),9.52 µM [inconclusive] (active),inactive,,inactive,,,,inactive
S=C1SCN(Cc2ccccc2)CN1Cc1ccccc1,18.8 µM (active),18.8 µM (active),inactive,inactive,inactive,26.6 µM (active),inactive,inactive,,
C[C@H]1[C@@H](OC(=O)CCC(=O)O)O[C@@H]2OC3(C)CC[C@H]4[C@H](C)CC[C@@H]1[C@@]24OO3,2.98 µM (active),1.06 µM (active),7.56 µM [inconclusive] (active),inactive,inactive,inactive,,,,inactive
CN(C)c1ccc(C(=C2C=CC(=[N+](C)C)C=C2)c2c(O)c(S(=O)(=O)[O-])cc3cc(S(=O)(=O)O)ccc23)cc1,29.8 µM (active),11.9 µM (active),,,inactive,,23.7 µM (active),26.6 µM (active),inactive,
CCCCCC(O)/C=C/C=O (stereo not given),inactive,inactive,,,,,inactive,inactive,inactive,
CC(=O)O[C@H]1CC[C@@]2(C)C(=CC[C@H]3[C@@H]4CC[C@H](C(C)=O)[C@@]4(C)CC[C@@H]32)C1,inactive,inactive,,,16.9 µM [inconclusive] (active),,inactive,inactive,inactive,inactive
COc1ccc(C[C@H](N)C(=O)N[C@H]2[C@@H](O)[C@H](n3cnc4c(N(C)C)ncnc43)O[C@@H]2CO)cc1,11.9 µM (active),10.6 µM (active),,inactive,inactive,,21.1 µM (active),11.9 µM (active),,
Cc1cc(/C=C/c2ccc3cc(N(C)C)ccc3[n+]2C)c(C)n1-c1ccccc1,6.39 µM (active),4.03 µM (active),,,,,11.4 µM (active),7.17 µM (active),,
Cc1cccc(C)c1N(CCCc1cccnc1)C(=O)C(C)N (stereo not given),inactive,,inactive,inactive,inactive,inactive,inactive,5.96 µM (active),inactive,inactive
CC(CN(C)C)CN1c2ccccc2Sc2ccc(C(F)(F)F)cc21 (stereo not given),8.41 µM (active),13.3 µM (active),,inactive,,,inactive,,,
O=C(O[C@H]1CN2CCC1CC2)N1CCc2ccccc2[C@@H]1c1ccccc1,23.7 µM (active),23.7 µM (active),,inactive,,,inactive,inactive,,
C#C[C@]1(O)CC[C@H]2[C@@H]3CCC4=C/C(=N/O)CC[C@@H]4[C@H]3CC[C@@]21CC,29.8 µM (active),11.9 µM (active),,inactive,0.151 µM [inconclusive] (active),0.0422 µM (active),inactive,23.7 µM (active),,
Cc1ccc(C2(O)CCN(CCCC(=O)c3ccc(F)cc3)CC2)cc1,13.3 µM (active),,inactive,inactive,inactive,inactive,inactive,inactive,inactive,inactive
